Data reported in PubChem BioAssay AID1159580 (chemical genetic matrix, 2015).
“And” between values parts separate entries of the source, which are not always exact repeats. Equal values may be shown once. Out of some 5,500 compounds screened, about 2,000 (36%) were called active. About 18% were inconclusive and are not listed. Cut-off read from the data, not from the text of the source: active = normalized growth mostly below about 0.91 (no sharp cut-off); inconclusive = no clear call, values can overlap the other calls; inactive = mostly above about 0.92. The list shows a part of the results.

Assay: chemical genetic growth profiling, strain panel (AID 1159580);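 note: tested at 20 µM; growth read once vehicle control cultures reached saturation at 30 °C; 1 = growth at the plate median or of vehicle wells; lower values mean less growth of the strain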
Settings: S. cerevisiae deletion strains, growth OD

Q: For O=C(NCCSCc1ccco1)Nc1cc(Cl)cc(Cl)c1, which normalized growth (locus YAL013W, strain DEP1, stronger effect = lower value) is on record?
A: 0.915 (active)

Q: And the normalized growth (locus YAR019C, strain CDC15, stronger effect = lower value)?
A: 0.958 (inactive)

Q: What about the normalized growth (locus YBL105C, strain PKC1, stronger effect = lower value) of the same compound?
A: 0.96 (inactive)

Q: And the normalized growth (locus YBR135W, strain CKS1, stronger effect = lower value)?
A: 0.954 (inactive)

Q: What about the normalized growth (locus YBR136W, strain MEC1, stronger effect = lower value) of the same compound?
A: 0.963 (inactive)

Q: What about the normalized growth (locus YBR160W, strain CDC28, stronger effect = lower value) of the same compound?
A: 0.957 (inactive)

Q: And the normalized growth (locus YBR229C, strain ROT2, stronger effect = lower value)?
A: 0.976 (inactive)

Q: And the normalized growth (locus YDL017W, strain CDC7, stronger effect = lower value)?
A: 0.956 (inactive)

Q: What about the normalized growth (locus YDL028C, strain MPS1, stronger effect = lower value) of the same compound?
A: 0.966 (inactive)

Q: And the normalized growth (locus YDL101C, strain DUN1, stronger effect = lower value)?
A: 0.97 (inactive) and 0.977 (inactive)

Q: What about the normalized growth (locus YDL108W, strain KIN28, stronger effect = lower value) of the same compound?
A: 0.958 (inactive)

Q: And the normalized growth (locus YDL132W, strain cdc53, stronger effect = lower value)?
A: 0.949 (inactive)

Q: And the normalized growth (locus YDL134C, strain PPH21, stronger effect = lower value)?
A: 0.724 (active)

Q: What about the normalized growth (locus YDL214C, strain PRR2, stronger effect = lower value) of the same compound?
A: 0.894 (inactive)

Q: What about the normalized growth (locus YDR052C, strain DBF4, stronger effect = lower value) of the same compound?
A: 0.972 (inactive)

Q: What about the normalized growth (locus YDR054C, strain cdc34, stronger effect = lower value) of the same compound?
A: 0.942 (inactive)

Q: What about the normalized growth (locus YDR150W, strain NUM1, stronger effect = lower value) of the same compound?
A: 0.908 (inactive)

Q: And the normalized growth (locus YDR226W, strain ADK1, stronger effect = lower value)?
A: 0.965 (inactive)

Q: What about the normalized growth (locus YDR477W, strain SNF1, stronger effect = lower value) of the same compound?
A: 0.885 (inactive)

Q: And the normalized growth (locus YEL061C, strain CIN8, stronger effect = lower value)?
A: 0.984 (inactive)

Q: And the normalized growth (locus YER123W, strain YCK3, stronger effect = lower value)?
A: 0.842 (inactive)

Q: And the normalized growth (locus YER133W, strain GLC7, stronger effect = lower value)?
A: 0.895 (inactive)

Q: And the normalized growth (locus YFL009W, strain cdc4, stronger effect = lower value)?
A: 0.956 (inactive)

Q: What about the normalized growth (locus YFL029C, strain CAK1, stronger effect = lower value) of the same compound?
A: 0.951 (inactive)

Q: What about the normalized growth (locus YFR003C, strain YPI1, stronger effect = lower value) of the same compound?
A: 0.962 (inactive)

Q: And the normalized growth (locus YFR019W, strain FAB1, stronger effect = lower value)?
A: 0.897 (inactive)

Q: And the normalized growth (locus YFR028C, strain CDC14, stronger effect = lower value)?
A: 0.956 (inactive)

Q: What about the normalized growth (locus YGR040W, strain KSS1, stronger effect = lower value) of the same compound?
A: 0.893 (inactive)

Q: And the normalized growth (locus YGR052W, strain FMP48, stronger effect = lower value)?
A: 0.967 (inactive)

Q: And the normalized growth (locus YGR078C, strain PAC10, stronger effect = lower value)?
A: 0.957 (inactive)

Q: What about the normalized growth (locus YGR092W, strain DBF2, stronger effect = lower value) of the same compound?
A: 0.914 (inactive)

Q: What about the normalized growth (locus YHR030C, strain SLT2, stronger effect = lower value) of the same compound?
A: 0.822 (inactive) and 0.683 (active)

Q: What about the normalized growth (locus YHR079C, strain IRE1, stronger effect = lower value) of the same compound?
A: 0.853 (inactive)

Q: What about the normalized growth (locus YHR082C, strain KSP1, stronger effect = lower value) of the same compound?
A: 0.866 (inactive)

Q: And the normalized growth (locus YHR087W, strain rtc3, stronger effect = lower value)?
A: 0.966 (inactive)

Q: And the normalized growth (locus YHR205W, strain SCH9, stronger effect = lower value)?
A: 0.86 (inactive)

Q: And the normalized growth (locus YIL147C, strain SLN1, stronger effect = lower value)?
A: 0.955 (inactive)

Q: What about the normalized growth (locus YJL095W, strain BCK1, stronger effect = lower value) of the same compound?
A: 0.815 (inactive)

Q: And the normalized growth (locus YJL128C, strain PBS2, stronger effect = lower value)?
A: 0.928 (inactive)

Q: What about the normalized growth (locus YJL157C, strain FAR1, stronger effect = lower value) of the same compound?
A: 0.893 (inactive)

Q: What about the normalized growth (locus YJR016C, strain ILV3, stronger effect = lower value) of the same compound?
A: 0.96 (inactive)

Q: What about the normalized growth (locus YJR043C, strain POL32, stronger effect = lower value) of the same compound?
A: 0.932 (inactive)

Q: What about the normalized growth (locus YJR066W, strain TOR1 (second series), stronger effect = lower value) of the same compound?
A: 0.946 (inactive)

Q: What about the normalized growth (locus YJR066W, strain TOR1, stronger effect = lower value) of the same compound?
A: 0.824 (inactive)

Q: What about the normalized growth (locus YJR075W, strain HOC1, stronger effect = lower value) of the same compound?
A: 0.958 (inactive)

Q: And the normalized growth (locus YKL048C, strain ELM1, stronger effect = lower value)?
A: 0.934 (inactive)

Q: And the normalized growth (locus YKL067W, strain YNK1, stronger effect = lower value)?
A: 0.898 (inactive)

Q: What about the normalized growth (locus YKL101W, strain HSL1, stronger effect = lower value) of the same compound?
A: 0.911 (inactive)

Q: What about the normalized growth (locus YKL193C, strain SDS22, stronger effect = lower value) of the same compound?
A: 0.942 (inactive)

Q: What about the normalized growth (locus YKL203C, strain TOR2, stronger effect = lower value) of the same compound?
A: 0.916 (inactive)

Q: What about the normalized growth (locus YLR039C, strain RIC1, stronger effect = lower value) of the same compound?
A: 0.769 (active)

Q: And the normalized growth (locus YLR058C, strain SHM2 (second series), stronger effect = lower value)?
A: 0.953 (inactive)

Q: And the normalized growth (locus YLR085C, strain ARP6, stronger effect = lower value)?
A: 0.865 (inactive)

Q: And the normalized growth (locus YLR113W, strain HOG1, stronger effect = lower value)?
A: 0.842 (active)

Q: What about the normalized growth (locus YLR133W, strain CKI1, stronger effect = lower value) of the same compound?
A: 0.893 (inactive)

Q: And the normalized growth (locus YLR262C, strain YPT6, stronger effect = lower value)?
A: 0.759 (active)

Q: What about the normalized growth (locus YLR403W, strain SFP1, stronger effect = lower value) of the same compound?
A: 0.868 (inactive)

Q: And the normalized growth (locus YML070W, strain DAK1, stronger effect = lower value)?
A: 0.879 (inactive)

Q: What about the normalized growth (locus YML094W, strain GIM5, stronger effect = lower value) of the same compound?
A: 0.918 (inactive)

Q: What about the normalized growth (locus YMR001C, strain CDC5, stronger effect = lower value) of the same compound?
A: 0.954 (inactive)

Q: What about the normalized growth (locus YMR205C, strain PFK2 (second series), stronger effect = lower value) of the same compound?
A: 0.914 (inactive)

Q: And the normalized growth (locus YMR219W, strain ESC1, stronger effect = lower value)?
A: 0.976 (inactive)

Q: What about the normalized growth (locus YMR263W, strain SAP30, stronger effect = lower value) of the same compound?
A: 0.917 (inactive)

Q: What about the normalized growth (locus YMR277W, strain FCP1, stronger effect = lower value) of the same compound?
A: 0.952 (inactive)

Q: What about the normalized growth (locus YNL006W, strain LST8, stronger effect = lower value) of the same compound?
A: 0.951 (inactive)

Q: And the normalized growth (locus YNL020C, strain ARK1, stronger effect = lower value)?
A: 0.879 (inactive)

Q: And the normalized growth (locus YNL153C, strain GIM3, stronger effect = lower value)?
A: 0.97 (inactive)

Q: And the normalized growth (locus YNL161W, strain CBK1, stronger effect = lower value)?
A: 0.96 (inactive)

Q: And the normalized growth (locus YNL183C, strain NPR1, stronger effect = lower value)?
A: 0.845 (inactive)

Q: And the normalized growth (locus YNL207W, strain RIO2, stronger effect = lower value)?
A: 0.943 (inactive)

Q: And the normalized growth (locus YNL222W, strain SSU72, stronger effect = lower value)?
A: 0.953 (inactive)

Q: What about the normalized growth (locus YNL298W, strain CLA4 (second series), stronger effect = lower value) of the same compound?
A: 0.879 (inactive)

Q: What about the normalized growth (locus YNL307C, strain MCK1 (second series), stronger effect = lower value) of the same compound?
A: 0.888 (inactive)

Q: And the normalized growth (locus YNL322C, strain KRE1, stronger effect = lower value)?
A: 0.96 (inactive)

Q: And the normalized growth (locus YNR030W, strain Alg12, stronger effect = lower value)?
A: 0.897 (inactive)

Q: And the normalized growth (locus YOL078W, strain AVO1, stronger effect = lower value)?
A: 0.948 (inactive)

Q: What about the normalized growth (locus YOL136C, strain PFK27, stronger effect = lower value) of the same compound?
A: 0.853 (inactive)

Q: And the normalized growth (locus YOR061W, strain CKA2, stronger effect = lower value)?
A: 0.9 (inactive)

Q: And the normalized growth (locus YOR119C, strain RIO1, stronger effect = lower value)?
A: 0.954 (inactive)

Q: What about the normalized growth (locus YOR231W, strain MKK1, stronger effect = lower value) of the same compound?
A: 0.863 (inactive)

Q: What about the normalized growth (locus YOR329C, strain SCD5, stronger effect = lower value) of the same compound?
A: 0.956 (inactive)

Q: What about the normalized growth (locus YPL031C, strain PHO85, stronger effect = lower value) of the same compound?
A: 0.872 (inactive)

Q: What about the normalized growth (locus YPL055C, strain LGE1, stronger effect = lower value) of the same compound?
A: 0.858 (inactive)

Q: And the normalized growth (locus YPL153C, strain RAD53, stronger effect = lower value)?
A: 0.894 (inactive)

Q: What about the normalized growth (locus YPL204W, strain HRR25, stronger effect = lower value) of the same compound?
A: 0.867 (inactive)

Q: And the normalized growth (locus YPL209C, strain IPL1, stronger effect = lower value)?
A: 0.958 (inactive)

Q: And the normalized growth (locus YPL241C, strain CIN2, stronger effect = lower value)?
A: 0.937 (inactive)

Q: And the normalized growth (locus YPL256C, strain CLN2, stronger effect = lower value)?
A: 0.818 (active)

Q: And the normalized growth (locus YPR025C, strain CCL1, stronger effect = lower value)?
A: 0.952 (inactive)

Q: What about the normalized growth (locus YPR106W, strain ISR1, stronger effect = lower value) of the same compound?
A: 0.959 (inactive)

Q: What about the normalized growth (locus YPR111W, strain DBF20, stronger effect = lower value) of the same compound?
A: 0.957 (inactive)

Q: And the normalized growth (locus YPR135W, strain CTF4, stronger effect = lower value)?
A: 0.841 (inactive)

Q: What about the normalized growth (strain NNK1, stronger effect = lower value) of the same compound?
A: 0.952 (inactive)

Q: What about the normalized growth (strain TSCII, stronger effect = lower value) of the same compound?
A: 0.954 (inactive)
